# Source: ChEMBL document CHEMBL4513216, “Probing the Open Global Health Chemical Diversity Library for Multistage-Active Starting Points for Next-Generation Antimalarials” (ACS Infect Dis, 2020)
# In all, about 69,000 compounds went through this assay and about 8,600 (12%) showed an effect of 50% or more. This is one part of a sample in which strong results are shown more often than they occur.
# Test system: Plasmodium berghei
# Test: Screen against P. berghei liver stage (PbLuc), transformed with Luciferase, at 10uM
# Type: functional, HepG2
# Conditions: tested at 10 uM
row,Compound,INHIBITION [%]
1,Cc1cccc(C(=O)N2CCSCC2)c1NC(=O)c1cccnc1,45
2,CCN(C(=O)CN1CCCC1c1ccc(OC)cc1)c1ccccc1 (configuration not stated),-47.9
3,COc1ccc(-c2cc3cccn(CC(=O)N4CCOCC4)c-3n2)cc1,-23.4
4,COc1ccc(N2CCN(C(=O)Cn3nc(C)c(Cl)c3C)CC2)cc1,7.44
5,CCn1cnnc1CNC(=O)N1CCCCCC1,-8.11
6,CC(C)NC(=O)C1CCC2(CCN(c3ncccn3)CC2)CO1 (configuration not stated),15.7
7,CCS(=O)(=O)N1CCc2c(CN3CCOCC3)cncc2C1,92.1
8,CCOc1ccc(N2CCCN=C2NC(=O)c2ccc(Cl)cc2)cc1,19.3
9,CCCC(O)CN1CC(C)(C)CN(C(=O)c2ccc(SC)cc2)CC1=O (configuration not stated),43.4
10,Cc1cnc(C(=O)N2CCN(Cc3csc(C)n3)CC2)cn1,-26.1
11,Cc1nc2ccccc2c(=O)n1CCC(=O)N1CCCC1,17.36
12,Cc1ccoc1C(=O)N1C[C@@H]2COC[C@]2(COCc2cccnc2)C1,-34.7
13,Cc1cccc(=O)n1CCC(=O)N1CCC2(CC1)OCCCC2O (configuration not stated),24.2
14,CC(C)=CCC1(CO)CCCN(S(C)(=O)=O)C1 (configuration not stated),28.7
15,O=C(NCc1cccnc1)[C@@H]1CC[C@@H]2[C@@H](CCN2c2ncc(F)cn2)O1,73
16,COc1ccc2nnc(CCC(=O)NCc3cccn3C)n2n1,9.57
17,CCCn1ccnc1-c1cccc(NC(=O)[C@H]2CCC(=O)N2)c1,24.3
18,Cn1nccc1C(=O)N1CCC2(CC1)COC(COc1ccccn1)C2 (configuration not stated),8.64
19,Cc1csc(N2CCN(Cc3cnc4c(c3)c(C)nn4C)CC2)n1,24
20,CCc1c(C)nn(CCNC(=O)c2cc(C3CC3)n[nH]2)c1C,-40.7
21,COc1ccc(-c2nnsc2C(=O)N2CCN(C(C)=O)CC2)cc1,2.49
22,CN(Cc1ccco1)C(=O)C1=NN(C)C(=O)CC1,-14.3
23,Cc1ccc(C(=O)N2CC[C@H]3[C@@H]2CCC(=O)N3c2cccnc2)o1,23.1
24,CCOCC(=O)N1CCC(c2nccn2C)CC1,11.8
25,COCC(=O)N1CCCn2c(CN3CCCCC3)nnc2C1,20.1
26,Cc1ccc2nc(-c3nc4c([nH]3)CCCNC4=O)cn2c1,-87.9

row,Compound,INHIBITION [%]
1,Cc1nc(CC(=O)N2CCCN(c3ccc(C#N)cc3)CC2)cs1,-11.8
2,Cc1cc(NC(=O)C2CCN(c3ncccc3C#N)CC2)no1,50.1
3,CSCC(CCO)NC(=O)c1cccc(F)c1Cl (configuration not stated),65.9
4,O=C(N[C@@H]1CCC[C@@H](N2CCOCC2)[C@@H]1O)c1cnn2cccnc12,-32.2
5,CC(c1nc(C2CC2)no1)N(C)Cc1ccc2c(c1)OCCO2 (configuration not stated),12.3
6,CN1CC(=O)N(C2CCNCC2)Cc2c(NCC(C)(C)C)ncnc21,47.4
7,CC(C)c1nnc2n1CCN(Cc1ccc3c(c1)OCCO3)C2,-41.4
8,Cc1nc(SC2CCN(c3sccc3C#N)C2=O)oc1C (configuration not stated),51.5
9,CCC1CN(CCNS(C)(=O)=O)c2ccccc2O1 (configuration not stated),-4.46
10,Cc1c(NCc2ccc(C#N)cc2)cccc1S(=O)(=O)NC1CC1,73.9
11,NC(=O)c1cccc(CS(=O)(=O)CC(O)Cn2cccn2)c1 (configuration not stated),4.41
12,CCCn1cc(NC(=O)c2ccc(S(=O)(=O)CC)cc2)ccc1=O,60.3
13,CCNC(=O)COc1cc(CC)c2c(C)nn(-c3ccc(C)cc3)c2n1,66.1
14,O=C(C1CCOC1)N1CCC2(CC1)CN(c1ncccn1)CCO2 (configuration not stated),25.2
15,CCNC(=O)c1ccc(NC2CCOC3(CCCCC3)C2)nn1 (configuration not stated),-9.82
16,CCn1ccc(-c2cc(NCCCOc3ccccc3C)nc(C)n2)n1,82.4
17,Cc1cccc(NC(=O)c2cccc(OCc3nnnn3C)c2)n1,60
18,CC(C)NC(=O)NC(C)c1nc(-c2ccccc2)cs1 (configuration not stated),15.7
19,CN(Cc1ccco1)C(=O)CN1C(=O)c2cc(Cl)c(Cl)cc2C1=O,39.2
20,Cc1nn(C(=O)c2cccnc2)c(C)c1C,64.6
21,Cc1ccc2c(c1)CCCN2C(=O)c1cncc(Br)c1,6.88
22,c1ccc2sc(CN3CCOC(Cn4cccn4)C3)nc2c1 (configuration not stated),72.4
23,CNC(=O)CNCc1c[nH]nc1-c1cc2ccccc2o1,1.51
24,CC(NC(=O)NCCCN(C)S(C)(=O)=O)c1ccncc1 (configuration not stated),1.77
25,CC(C)CN1C(=O)C[C@@H]2[C@@H]1CCN2Cc1cccc(C#N)c1,63.7
26,CCc1noc(CN(C)Cc2cc(Br)ccc2OC)n1,30.9

row,Compound,INHIBITION [%]
1,O=C(CCN1CCOCC1)Nc1cccc(CNCc2cccs2)c1,49.2
2,N#Cc1cc(NC(=O)c2ccccc2)ccc1N1CCC(O)CC1,-4.86
3,O=C(c1cnccn1)N1CCC(CN2CCOCC2)CC1,30
4,COC(=O)[C@@H](NC(=O)c1snnc1-c1ccc(OC)cc1)C(C)C,24.7
5,CCc1ccc(CN2C[C@@H]3COC[C@H](NS(C)(=O)=O)[C@@H]3C2)o1,-12.2
6,N#Cc1cccc(C(=O)N2CCc3c(COCC4CC4)cncc3C2)c1,18.7
7,OC(COc1ccccc1)CN1CCN(c2nccs2)CC1 (configuration not stated),27.7
8,O=C(c1ccco1)N1CC[C@H]2[C@H]1CC(=O)N2c1cccnc1,-5.89
9,CCc1csc(CNc2cc(C)nc(-c3cccnc3)n2)n1,56.05
10,N#Cc1ccc(NCc2cccc(OCC3CCCO3)c2)nc1 (configuration not stated),53.8
11,Cc1oc(-c2ccsc2)nc1CC(=O)NCC(=O)Nc1cn[nH]c1,33
12,CCc1ccc(-c2ncc3c(n2)N(C)CCN(CCN(C)C)C3=O)cc1,79.7
13,CCc1nnsc1C(=O)N1CCCC(COc2ccc(F)cc2)C1 (configuration not stated),26.4
14,CN(C)C(=O)CN1C(=O)CCC12CCN(Cc1cccn1C)CC2,33.2
15,COCC(=O)N1CCN(C(C)c2ncc(-c3ccccc3)o2)CC1 (configuration not stated),40.2
16,CC(C)c1nn(C)c(N(C)C)c1CNCc1ccc(CO)c(F)c1,23.7
17,Cc1nn(C)c(C)c1S(=O)(=O)N1C[C@@H]2C[C@@H](C)O[C@@H]2C1,8.74
18,Cc1cc(C(F)(F)F)nn1C(C)C(=O)NN1CCOCC1 (configuration not stated),-4.12
19,CCN(CC)C1COc2c(cc(Br)c(C)c2C)C1=O (configuration not stated),47.1
20,Cc1cnc(-c2nc(NC3CC3)ncc2-c2cc(C)no2)cn1,8.72
21,COCCNC(=O)C1(c2ccc(C)c(OC)c2)CCCC1,21.5
22,Cc1sc2nc(C(F)(F)F)nc(N3CCCN(C)CC3)c2c1C,53.9
23,CCc1nnc(CN(CC)C(=O)C2CCC(=O)N(C3CCCC3)C2)o1 (configuration not stated),15.3
24,C[C@@H]1CN(C2CCCCC2)CC[C@@]1(O)C1CCOCC1,57.7
25,Cc1noc(C(C)N2CCc3[nH]c4ccc(Cl)cc4c3C2)n1 (configuration not stated),28.7
26,COCC1CN(c2ccc(C)nn2)Cc2cnn(CC3CCOCC3)c21 (configuration not stated),13.6

row,Compound,INHIBITION [%]
1,Cc1ccn(-c2ccccc2NCc2ccccn2)n1,2.37
2,Nc1nc(CCCNC(=O)c2ccc(C3CCCNC3)cc2)cs1 (configuration not stated),-3.58
3,CN(C)C(=O)N1CCN(C(=O)c2ccn3cncc3c2)CC1,15.1
4,COCC(=O)Nc1cnn(COc2ccc(F)cc2Cl)c1,0.348
5,COc1cccc(C(=O)N(C)C(C)c2c(C)n[nH]c2C)c1OC (configuration not stated),12.6
6,Cc1[nH]ccc1C(=O)N1CCCC(c2ccc(C(=O)O)cc2)C1 (configuration not stated),2.7
7,CN1C[C@@H](c2cccc(F)c2)[C@H]2[C@H]1CCCCCN2C(=O)C1CC1,12.2535
8,CC(C)N1CCC(Cc2cncc(-c3ccccc3C(=O)O)n2)CC1,38.7
9,Cn1cccc1CN(C(=O)CC(CC(=O)O)c1cccs1)C1CC1 (configuration not stated),-42.1
10,Cc1nc(CNC(=O)c2cc(COc3ccccc3F)[nH]n2)n[nH]1,17
11,Cc1nc(NCC2CC2)nc2c1COCC21CCN(C(=O)C(C)(C)C)C1 (configuration not stated),49.7
12,Cc1cccc2nc(-c3nc4c([nH]3)CCCNC4=O)cn12,-176
13,CCOCCCNC(=O)CN(c1cccc(F)c1)S(C)(=O)=O,30
14,Cn1nc(C(=O)N2CCOCC2)c2c1CN(CC1CCC1)C2,53
15,NS(=O)(=O)CCNC(=O)C1(c2ccccc2)CC1,19.6
16,COc1cccc(C2CCN(c3ccc4cc[nH]c4n3)C2)c1OC (configuration not stated),89.9
17,CCOc1ccc2ccccc2c1CNCC1CCNCC1,49.2
18,N#Cc1cccc(CN2Cc3nccn3CC(CN3CCCC3)C2)c1 (configuration not stated),-13
19,CCOCC1CN(C(=O)N2CCCC2)Cc2cnn(C)c21 (configuration not stated),21.4
20,Cc1cccc(CNC2CC3(CCN(CCO)CC3)c3ccccc32)n1 (configuration not stated),52.1
21,CSc1ccc(C(CN)N2CCc3sccc3C2)cc1 (configuration not stated),66.3
22,O=C(NCCNc1ccc(C(F)(F)F)cn1)c1ccoc1,22.8
23,O=C(NCC1CCOC1)c1ccc(-c2ccccc2)[nH]c1=O (configuration not stated),-26.6
24,CCN1CCC(c2nc3ccc(NC4CCC4)cn3n2)CC1,46.6
